# Measured values as given in PubChem BioAssay (EPA / NIEHS).
# “And” between values parts separate entries of the source, which are not always exact repeats. Identical values can stand only once. More than one record can exist for a structure, and the calls need not agree. The source made the active and inactive calls. How the source made its calls: active means hit-call score of the fitted dose curve at least 0.9, where 1 is the maximum; inactive means score below 0.9.
# Experiments:
# Conditions in all cases: mRNA level, 48 h; actives raise or lower the signal
# [1] = read-out: JUN Transcription Factor, JUN (gene 3725); experiment: LTEA_HepaRG_JUN: Life Technologies and Expression Analysis (LTEA) Assay for JUN Transcription Factor using HepaRG (AID 2283513)
# Method in brief: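 mRNA measured by TaqMan qRT-PCR after 48 h chemical exposure of HepaRG cultures; normalization to three housekeeping genes. Duplicate eight-point half-log curves from 100 uM in 0.5% DMSO; gain or loss fitted against DMSO baseline.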
# [2] = read-out: Lipase C (LIPC), LIPC (gene 3990); experiment: LTEA_HepaRG_LIPC: Life Technologies and Expression Analysis (LTEA) Assay for Lipase C (LIPC) using HepaRG (AID 2283514)
# Method in brief: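 In this multiplexed gene-expression screen, human HepaRG cultures received test chemicals for 48 h across eight concentrations with 100 uM highest, in duplicate. Values reflect LIPC mRNA induction or suppression versus DMSO vehicle, from normalized qRT-PCR.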
# [3] = read-out: Lipoprotein lipase (LPL), LPL (gene 4023); experiment: LTEA_HepaRG_LPL: Life Technologies and Expression Analysis (LTEA) Assay for Lipoprotein lipase (LPL) using HepaRG (AID 2283515)
# Method in brief: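 Concentration-response testing used half-log steps from 100 uM in 0.5% DMSO on human HepaRG cells, 48 h, duplicate wells. Phenobarbital 1 mM served as induction control; LPL mRNA was normalized to ACTB, GAPDH, POLR2A.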
# [4] = read-out: MicroRNA 122 (MIR122), gene 406906; experiment: LTEA_HepaRG_MIR122: Life Technologies and Expression Analysis (LTEA) Assay for MicroRNA 122 (MIR122) using HepaRG (AID 2283516); further: the transcript read is the microRNA miR-122
# Method in brief: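 Expression measured by microfluidic qRT-PCR with three housekeeping genes for normalisation, after 48 h treatment of HepaRG cultures. Eight concentrations (top 100 uM, half-log steps, 0.5% DMSO vehicle) in duplicate; gain or loss fitted relative to vehicle.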
# [5] = read-out: matrix metalloproteinase-10 (MMP10), MMP10 (gene 4319); experiment: LTEA_HepaRG_MMP10: Life Technologies and Expression Analysis (LTEA) Assay for matrix metalloproteinase-10 (MMP10) using HepaRG (AID 2283517)
# Method in brief: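 In differentiated HepaRG cultures kept in 0.5% DMSO, test chemicals act for 48 h over an eight-point range with a top dose of 100 uM. Expression is then quantified by TaqMan RT-PCR against ACTB, GAPDH and POLR2A.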
# [6] = read-out: MYC, MYC (gene 4609); experiment: LTEA_HepaRG_MYC: Life Technologies and Expression Analysis (LTEA) Assay for MYC using HepaRG (AID 2283518)
# Method in brief: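 MYC transcript changes, up or down relative to 0.5% DMSO, from TaqMan qRT-PCR normalized to three housekeeping genes. Human HepaRG cultures received chemicals for 48 h at eight half-log concentrations up to 100 uM, in duplicate.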
# [7] = read-out: matrix metalloproteinase-3 (MMP3), MMP3 (gene 4314); experiment: LTEA_HepaRG_MMP3: Life Technologies and Expression Analysis (LTEA) Assay for matrix metalloproteinase-3 (MMP3) using HepaRG (AID 2283519)
# Method in brief: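 Human liver HepaRG cultures received chemicals (top concentration 100 uM, 0.5% DMSO) for 48 h in duplicate. MMP3 mRNA induction or loss was then assessed via TaqMan qRT-PCR with housekeeping-gene normalisation.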
# [8] = read-out: Paternally Expressed 10 (PEG10), PEG10 (gene 23089); experiment: LTEA_HepaRG_PEG10: Life Technologies and Expression Analysis (LTEA) Assay for Paternally Expressed 10 (PEG10) using HepaRG (AID 2283520)
# Method in brief: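 PEG10 transcript measured by Fluidigm qRT-PCR, normalized to three housekeeping genes, in HepaRG cells treated 48 h (highest 100 uM, half-log steps, 0.5% DMSO vehicle). Cells plated 48 h before switching to serum-free induction medium.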
# [9] = read-out: Protein phosphatase 2A (PPP2R4), PTPA (gene 5524); experiment: LTEA_HepaRG_PPP2R4: Life Technologies and Expression Analysis (LTEA) Assay for Protein phosphatase 2A (PPP2R4) using HepaRG (AID 2283522)
# Method in brief: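 Expression was quantified by Fluidigm qRT-PCR normalised to three housekeeping genes after 48 h treatment. Human HepaRG cells received an 8-point series from 100 µM downward by half-logs, in duplicate with 0.5% DMSO vehicle and 1 mM phenobarbital as induction control.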
# [10] = read-out: Phosphatase and tensin (PTEN), PTEN (gene 5728); experiment: LTEA_HepaRG_PTEN: Life Technologies and Expression Analysis (LTEA) Assay for Phosphatase and tensin (PTEN) using HepaRG (AID 2283523)
# Method in brief: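 Expression of PTEN is quantified in the human liver line HepaRG following two days of dosing (top concentration 100 uM, half-log dilutions, 0.5% DMSO). Values derive from bidirectional curve fitting relative to DMSO controls.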
# [11] = read-out: solute carrier (SLC22A1), SLC22A1 (gene 6580); experiment: LTEA_HepaRG_SLC22A1: Life Technologies and Expression Analysis (LTEA) Assay for solute carrier (SLC22A1) using HepaRG (AID 2283524);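 on AC50: TaqMan qRT-PCR normalized to ACTB GAPDH and POLR2A housekeeping genes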
# Method in brief: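 Transcript induction or suppression of SLC22A1 in human HepaRG cultures is scored after 48 h chemical treatment, with DMSO (0.5%) as baseline for bidirectional fitting. Concentrations span eight half-log points topping at 100 uM.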
# [12] = read-out: Pyruvate Dehydrogenase Kinase 4 (PDK4), PDK4 (gene 5166); experiment: LTEA_HepaRG_PDK4: Life Technologies and Expression Analysis (LTEA) Assay for Pyruvate Dehydrogenase Kinase 4 (PDK4) using HepaRG (AID 2283525)
# Method in brief: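 Eight-point, half-log concentration series (max 100 uM, 0.5% DMSO) applied to differentiated HepaRG cells for 48 h in duplicate. Endpoint: PDK4 mRNA induction or repression by qRT-PCR against DMSO baseline.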
# [13] = read-out: NAD(P)H dehydrogenase [quinone] 1 (NQO1), NQO1 (gene 1728); experiment: LTEA_HepaRG_NQO1: Life Technologies and Expression Analysis (LTEA) Assay for NAD(P)H dehydrogenase [quinone] 1 (NQO1) using HepaRG (AID 2283526)
# Method in brief: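 NQO1 transcript induction or loss measured by TaqMan qRT-PCR, referenced to three housekeeping genes and fitted bidirectionally against 0.5% DMSO. HepaRG cultures exposed 48 h, duplicate, eight-point half-log series, top 100 uM.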
# [14] = read-out: Nuclear factor erythroid 2-related factor 2 (Homo sapiens) (UniProt Q16236); experiment: LTEA_HepaRG_NFE2L2: Life Technologies and Expression Analysis (LTEA) Assay for Nuclear factor erythroid 2-related factor 2 (NFE2L2) Transcription Factor using HepaRG (AID 2283527);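 on outcome: TaqMan qRT-PCR transcript level normalised to ACTB GAPDH and POLR2A housekeeping genes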
# Method in brief: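 Human liver HepaRG line treated in duplicate for 48 h with an eight-point series topping at 100 uM. Gene expression of NFE2L2 by qRT-PCR, bidirectionally fitted against the vehicle control.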
# [15] = read-out: succinate dehydrogenase complex iron sulfur subunit B (SDHB), SDHB (gene 6390); experiment: LTEA_HepaRG_SDHB: Life Technologies and Expression Analysis (LTEA) Assay for succinate dehydrogenase complex iron sulfur subunit B (SDHB) using HepaRG (AID 2283528)
# Method in brief: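 HepaRG cells (~100,000/well, plated 48 h) exposed in duplicate for 48 h in serum-free induction medium to 8-point half-log series from 100 uM in 0.5% DMSO; mRNA by qRT-PCR normalised to ACTB, GAPDH, POLR2A; bidirectional fit versus DMSO.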
# [16] = read-out: Signal transducer and activator of transcription 3 (Homo sapiens) (UniProt P40763); experiment: LTEA_HepaRG_STAT3: Life Technologies and Expression Analysis (LTEA) Assay for Signal transducer and activator of transcription (STAT3) using HepaRG (AID 2283529)
# Method in brief: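 In this transcriptional endpoint, HepaRG cultures receive test chemicals at up to 100 uM for 48 h, tested in duplicate. STAT3 mRNA is normalized to ACTB, GAPDH and POLR2A.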
# [17] = read-out: solute carrier (SLCO1B1), SLCO1B1 (gene 10599); experiment: LTEA_HepaRG_SLCO1B1: Life Technologies and Expression Analysis (LTEA) Assay for solute carrier (SLCO1B1) using HepaRG (AID 2283530)
# Method in brief: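 SLCO1B1 transcript levels were quantified by TaqMan qRT-PCR using three housekeeping genes for normalization. This followed 48 h chemical exposure (100 uM top, half-log, 8 points, 0.5% DMSO) of HepaRG liver cells, with gain or loss fitted relative to DMSO.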
# [18] = read-out: sulfotransferase 2A1 (SULT2A1), SULT2A1 (gene 6822); experiment: LTEA_HepaRG_SULT2A1: Life Technologies and Expression Analysis (LTEA) Assay for sulfotransferase 2A1 (SULT2A1) using HepaRG (AID 2283531)
# Method in brief: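 Expression change of SULT2A1, by qRT-PCR with three housekeeping-gene normalization, was scored bidirectionally versus DMSO. Cells: differentiated HepaRG, dosed in duplicate for 48 h across 8 points, highest 100 µM, half-log dilution, 0.5% DMSO.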
# [19] = read-out: Transforming Growth Factor (TGFA), TGFA (gene 7039); experiment: LTEA_HepaRG_TGFA: Life Technologies and Expression Analysis (LTEA) Assay for Transforming Growth Factor (TGFA) using HepaRG (AID 2283532)
# Method in brief: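 Gene expression of TGFA was quantified by qRT-PCR after human HepaRG cells were treated for 48 h with test chemicals (eight concentrations, highest 100 uM, 0.5% DMSO). Activity in either direction was fitted relative to DMSO.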
# [20] = read-out: Nuclear factor NF-kappa-B p105 subunit (Homo sapiens) (UniProt P19838); experiment: LTEA_HepaRG_NFKB1: Life Technologies and Expression Analysis (LTEA) Assay for Nuclear Factor Kappa B Subunit 1 (NFKB1) using HepaRG (AID 2283521);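 further: TaqMan qRT-PCR transcript normalised to ACTB GAPDH and POLR2A housekeeping genes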
# Method in brief: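 Differentiated human HepaRG cells in serum-free induction medium with 0.5% DMSO were exposed for 48 h to eight half-log concentrations, top 100 uM, in duplicate. NFKB1 mRNA measured by Fluidigm TaqMan qRT-PCR, normalised to ACTB, GAPDH and POLR2A; bidirectional fit versus DMSO.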
# Signal transducer and activator of transcription 3 (Homo sapiens), sequence (P40763 whole entry, looked up): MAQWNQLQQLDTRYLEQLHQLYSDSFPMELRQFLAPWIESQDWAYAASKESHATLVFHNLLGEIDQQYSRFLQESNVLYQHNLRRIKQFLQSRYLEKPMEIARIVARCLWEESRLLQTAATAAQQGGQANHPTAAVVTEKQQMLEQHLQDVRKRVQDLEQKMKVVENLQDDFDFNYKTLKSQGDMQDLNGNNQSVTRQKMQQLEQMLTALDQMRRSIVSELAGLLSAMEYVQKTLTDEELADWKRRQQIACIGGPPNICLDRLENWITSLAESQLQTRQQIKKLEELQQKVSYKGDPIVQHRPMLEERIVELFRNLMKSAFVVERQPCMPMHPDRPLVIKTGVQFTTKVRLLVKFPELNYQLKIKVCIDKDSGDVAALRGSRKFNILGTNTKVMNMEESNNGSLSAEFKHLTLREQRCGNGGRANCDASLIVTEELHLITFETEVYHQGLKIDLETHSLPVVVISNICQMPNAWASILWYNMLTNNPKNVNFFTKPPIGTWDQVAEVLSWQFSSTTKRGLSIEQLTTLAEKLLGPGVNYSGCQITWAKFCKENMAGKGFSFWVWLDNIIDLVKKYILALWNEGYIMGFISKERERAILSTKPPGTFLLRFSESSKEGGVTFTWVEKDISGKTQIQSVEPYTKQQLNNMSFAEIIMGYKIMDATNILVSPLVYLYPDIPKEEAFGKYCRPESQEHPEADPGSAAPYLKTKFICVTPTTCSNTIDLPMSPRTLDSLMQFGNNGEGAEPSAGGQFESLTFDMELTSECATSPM
# Nuclear factor erythroid 2-related factor 2 (Homo sapiens), sequence (Q16236 whole entry, looked up): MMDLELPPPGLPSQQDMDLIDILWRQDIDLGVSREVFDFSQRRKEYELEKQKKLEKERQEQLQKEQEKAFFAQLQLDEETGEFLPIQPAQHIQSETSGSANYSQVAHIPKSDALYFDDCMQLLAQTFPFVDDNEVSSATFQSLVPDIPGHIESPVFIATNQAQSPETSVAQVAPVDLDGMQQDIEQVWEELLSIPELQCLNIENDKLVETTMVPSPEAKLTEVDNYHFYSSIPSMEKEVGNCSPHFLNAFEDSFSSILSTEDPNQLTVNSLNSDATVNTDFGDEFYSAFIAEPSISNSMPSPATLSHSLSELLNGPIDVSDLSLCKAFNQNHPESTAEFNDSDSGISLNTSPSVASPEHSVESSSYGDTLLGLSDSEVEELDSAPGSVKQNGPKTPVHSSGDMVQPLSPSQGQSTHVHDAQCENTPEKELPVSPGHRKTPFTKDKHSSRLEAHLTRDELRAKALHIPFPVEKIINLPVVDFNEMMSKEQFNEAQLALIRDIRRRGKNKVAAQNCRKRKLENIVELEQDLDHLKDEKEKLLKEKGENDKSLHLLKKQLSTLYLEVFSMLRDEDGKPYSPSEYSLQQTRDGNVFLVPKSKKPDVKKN
# Nuclear factor NF-kappa-B p105 subunit (Homo sapiens), sequence (P19838 whole entry, looked up): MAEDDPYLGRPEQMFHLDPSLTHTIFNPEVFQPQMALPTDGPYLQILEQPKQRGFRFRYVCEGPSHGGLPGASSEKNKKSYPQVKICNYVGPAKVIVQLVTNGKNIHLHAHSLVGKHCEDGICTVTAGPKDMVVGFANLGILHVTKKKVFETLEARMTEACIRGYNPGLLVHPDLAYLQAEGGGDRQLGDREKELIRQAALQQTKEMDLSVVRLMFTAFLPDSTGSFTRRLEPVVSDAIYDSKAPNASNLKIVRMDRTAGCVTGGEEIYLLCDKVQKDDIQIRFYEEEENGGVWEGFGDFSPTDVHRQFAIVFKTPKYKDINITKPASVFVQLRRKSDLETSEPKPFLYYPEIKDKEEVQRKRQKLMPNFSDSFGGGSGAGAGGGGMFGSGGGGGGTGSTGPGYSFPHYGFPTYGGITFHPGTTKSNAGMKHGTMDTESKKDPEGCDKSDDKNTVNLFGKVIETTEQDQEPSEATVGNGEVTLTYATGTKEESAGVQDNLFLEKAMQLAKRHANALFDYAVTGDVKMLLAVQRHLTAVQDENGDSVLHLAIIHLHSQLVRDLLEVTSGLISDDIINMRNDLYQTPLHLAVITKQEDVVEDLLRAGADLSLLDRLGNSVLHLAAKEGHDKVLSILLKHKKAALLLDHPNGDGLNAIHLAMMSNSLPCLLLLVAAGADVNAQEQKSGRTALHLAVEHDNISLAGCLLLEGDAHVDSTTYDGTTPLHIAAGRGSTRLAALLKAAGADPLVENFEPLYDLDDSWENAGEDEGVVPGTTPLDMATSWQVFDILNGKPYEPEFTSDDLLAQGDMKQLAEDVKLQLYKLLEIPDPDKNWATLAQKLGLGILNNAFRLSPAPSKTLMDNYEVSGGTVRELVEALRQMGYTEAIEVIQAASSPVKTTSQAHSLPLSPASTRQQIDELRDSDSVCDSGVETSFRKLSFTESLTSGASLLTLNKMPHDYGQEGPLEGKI
smiles,measurement,setting,value
O=S(=O)(O)C(F)(F)C(F)(F)C(F)(F)C(F)(F)C(F)(F)C(F)(F)C(F)(F)C(F)(F)F,outcome,[1],inactive
same,AC50,[2],76 µM (active) and 50 µM (active) and 48 µM (active)
same,outcome,[2],inactive
same,AC50,[3],61.1 µM (active)
same,outcome,[3],inactive
same,AC50,[4],82.5 µM (active) and 84.5 µM (active) and 48 µM (active)
same,outcome,[4],inactive
same,AC50,[5],87.5 µM (active) and 83.7 µM (active)
same,outcome,[5],inactive
same,AC50,[6],50 µM (active) [middle of 4 runs]
same,outcome,[7],inactive
same,outcome,[8],inactive
same,AC50,[9],50 µM (active)
same,outcome,[9],inactive
same,outcome,[10],inactive
same,AC50,[11],90.2 µM (active) and 89.8 µM (active) and 83.1 µM (active)
same,outcome,[11],inactive
same,AC50,[12],27 µM (active) [middle of 4 runs]
same,outcome,[13],inactive
same,AC50,[14],58 µM (active)
same,outcome,[14],inactive
same,AC50,[15],9.92 µM (active)
same,outcome,[15],inactive
same,outcome,[16],inactive
same,AC50,[17],93.1 µM (active) and 79 µM (active) and 77.6 µM (active)
same,outcome,[17],inactive
same,AC50,[18],7.51 µM (active) and 83 µM (active) and 85.1 µM (active)
same,outcome,[18],inactive
same,AC50,[19],50 µM (active) and 16.7 µM (active) and 48 µM (active)
CN1CSC(=S)N(C)C1,outcome,[1],inactive
same,outcome,[2],inactive
same,outcome,[3],inactive
same,outcome,[4],inactive
same,outcome,[5],inactive
same,outcome,[6],inactive
same,outcome,[7],inactive
same,outcome,[8],inactive
same,outcome,[20],inactive
same,outcome,[9],inactive
same,outcome,[10],inactive
same,outcome,[11],inactive
same,outcome,[12],inactive
same,outcome,[13],inactive
same,outcome,[14],inactive
same,outcome,[15],inactive
same,outcome,[16],inactive
same,outcome,[17],inactive
same,outcome,[18],inactive
same,outcome,[19],inactive
